In article PMC7819943, “Rice protein-binding microarrays: a tool to detect cis-acting elements near promoter regions in rice”:
Over roughly 68,000 sequences, “fluorescence intensity (a.u.)” has its median near 9,100; the highest 2% begin near 16,000. Only a selection was taken, and the highest values are over-represented in it overall.

Biological target: OsWRKY34 (Oryza sativa, UniProt Q0JBA9 1-250)
Test: protein-binding microarray (RPBM); PBS, 2% BSA, 51.3 ng/ul salmon testes DNA, 50 uM zinc acetate, 200 nM TF, 25 C, 1 h; high values mean tight binding
Conditions: protein: recombinant; tags: N-terminal polyhistidine and DsRed monomer fusion (pET32a); label: CyDye5-dUTP incorporated in the synthesized complementary strand; 3' TTTTT single-stranded linker to array surface; dsDNA, one strand shown
Outline: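 Polyhistidine-tagged DsRed fusions of transcription factors, joined at the N-terminus, were expressed in E. coli BL21-CodonPlus and isolated on Ni–NTA. They were incubated at 200 nM for 1 h at 25 °C on a custom Agilent array, double-stranded and BSA-blocked, in PBS with 2% BSA, salmon testes DNA and 50 µM zinc acetate. The binding signal is per-feature fluorescence intensity (arbitrary units) read on an Axon 4000B scanner after washing.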

Sequence of OsWRKY34 (Q0JBA9 entry or part of it): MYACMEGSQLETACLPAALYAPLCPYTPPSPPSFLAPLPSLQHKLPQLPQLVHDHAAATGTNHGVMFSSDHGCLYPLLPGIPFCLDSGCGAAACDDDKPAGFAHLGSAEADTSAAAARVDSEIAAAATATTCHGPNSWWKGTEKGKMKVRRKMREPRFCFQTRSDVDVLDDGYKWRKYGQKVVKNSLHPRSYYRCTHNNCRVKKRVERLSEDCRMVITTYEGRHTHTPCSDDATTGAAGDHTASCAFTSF

For “CGCATAATACTTTTACTTGCACCAATCAAGTACACGCTCTCGGAGTCACCTAGTGCAG”, which binding signal is on record?
The binding signal was 9320 fluorescence intensity (a.u.).

For “CCCTGGCAAATGTTCTTTCTCCTCTATTTTCCATCTCCAACGGAGTCACCTAGTGCAG”, which binding signal is on record?
Its binding signal is 9120 fluorescence intensity (a.u.).

With “TATAGATTTTCGTCTCCAACGCTTGACCGTCCGTTTTATTCGGAGTCACCTAGTGCAG” as the sequence, how does the binding signal read?
The binding signal was 12800 fluorescence intensity (a.u.).

With “CTTGCTCGTTGTAACTGTTTAATCTATTATGTTTTTTTTTCGGAGTCACCTAGTGCAG” as the sequence, how does the binding signal read?
The binding signal was 11000 fluorescence intensity (a.u.).

With “CCCACCGCTCCTCCGCGCCACGCTTCCTCGCCGCGCGCGCCGGAGTCACCTAGTGCAG” as the sequence, how does the binding signal read?
Its binding signal is 8390 fluorescence intensity (a.u.).

With “ACAACTGACTTACCCTTTCTGACTTGCAGATCAATTTGTCCGGAGTCACCTAGTGCAG” as the sequence, how does the binding signal read?
Its binding signal is 9050 fluorescence intensity (a.u.).

For “TGCAGTGCGGCGTCACCTATCTCGTGGGCGCTTTCTTAGACGGAGTCACCTAGTGCAG”, which binding signal is on record?
The binding signal was 9080 fluorescence intensity (a.u.).

“GGGTTGGTGGGCCTGATGGGCTTGGTTTTAGGGTTTCGTGCGGAGTCACCTAGTGCAG” was tested. Which binding signal did it give?
Its binding signal is 9510 fluorescence intensity (a.u.).

How did the binding signal turn out when “GTTTATCTCTATCTTTTTTTCATCTTCTCTCTATATATATCGGAGTCACCTAGTGCAG” was run?
Its binding signal is 11000 fluorescence intensity (a.u.).

Which binding signal does the source give for “TAGGCTATCTTTTGAAGGGAGGGGTTTTTTCATCACCTATCGGAGTCACCTAGTGCAG” here?
The binding signal was 17000 fluorescence intensity (a.u.).

Which binding signal does the source give for “TGGGGTTGGTTTGGTTTGGAGTACATCGAGATTCGAGAGACGGAGTCACCTAGTGCAG” here?
Its binding signal is 19900 fluorescence intensity (a.u.).

Which binding signal does the source give for “GTTTCGTGGTGGTTGCTGGGCTTTTCGTTGGCGTGGGTGGCGGAGTCACCTAGTGCAG” here?
Its binding signal is 11500 fluorescence intensity (a.u.).

Which binding signal does the source give for “ATTTTAGGGGAGGGTTTTACTTAGCAACTTTCATCTTATTCGGAGTCACCTAGTGCAG” here?
Its binding signal is 15800 fluorescence intensity (a.u.).

For “GGTTTCGTTGGTGGGGTTTTTTCATGGTGGCTAGGGTTTTCGGAGTCACCTAGTGCAG”, which binding signal is on record?
The binding signal was 51100 fluorescence intensity (a.u.).

Which binding signal does the source give for “CTGCGTTTATTTGGGTTTATTTGGGGCTGAGAGAGTACATCGGAGTCACCTAGTGCAG” here?
Its binding signal is 13800 fluorescence intensity (a.u.).

For “CTCGGGAATTCGGGTGGTTTGGTTGGGTTTCGTGGAGAATCGGAGTCACCTAGTGCAG”, which binding signal is on record?
Its binding signal is 18700 fluorescence intensity (a.u.).

Which binding signal does the source give for “ATGGTTGGTTTCGTGCTCTGTTTTTTTTTGGGAGAATTCGCGGAGTCACCTAGTGCAG” here?
Its binding signal is 12800 fluorescence intensity (a.u.).

How did the binding signal turn out when “ACGGCGAGACGGTTTGCGGCGGCGGCGGTGGGGTTGGGATCGGAGTCACCTAGTGCAG” was run?
The binding signal was 10600 fluorescence intensity (a.u.).

“ACTGTTGGAGTGGGAGTGGGGAATTCTAGGGTTTTGCAATCGGAGTCACCTAGTGCAG” was tested. Which binding signal did it give?
The binding signal was 12300 fluorescence intensity (a.u.).

With “ACGGGGATGACTCCGATGACTCTCCTGGCCTCGCCGCCTCCGGAGTCACCTAGTGCAG” as the sequence, how does the binding signal read?
Its binding signal is 8120 fluorescence intensity (a.u.).

With “ACTTGGTTCTTGCTCATCATCTTTCGCTTGCTCGTCAGCTCGGAGTCACCTAGTGCAG” as the sequence, how does the binding signal read?
The binding signal was 8360 fluorescence intensity (a.u.).

With “CCCTCTTCTCCTTTGCTTGGTCTCGTTTCGTCGCTGTCGTCGGAGTCACCTAGTGCAG” as the sequence, how does the binding signal read?
The binding signal was 8260 fluorescence intensity (a.u.).

Which binding signal does the source give for “GAGGTCCCGTCGCTCCGGCGAGCTCCCGCCATCCGCCTCGCGGAGTCACCTAGTGCAG” here?
The binding signal was 8630 fluorescence intensity (a.u.).
